Results from PubChem BioAssay (NCATS).
Inconclusive results are not listed. Values without a mark were called inactive. Calls of active or inactive are those of the source. Calls follow the shape of the full dose curve; tested in HEK293 reporter line.

Experiment: qHTS for Inhibitors of the Functional Ribonucleoprotein Complex (vRNP) of Lymphocytic Choriomeningitis Arenaviruses (LCMV): Viability assay - alamar blue signal for LCMV Primary Screen (AID 1347085); also: nearly all actives have a fitted effect of over 80% in size
Conditions: alamar blue viability counter-screen, LCMV vRNP screen cells; series mostly up to 57.5 µM; activity change, negative = lower viability: at the top concentration
% is scaled to controls: 0 for no effect and ±100 for the full control effect.

In the case of `CCN(CC)C(C)CN1c2ccccc2Sc2ccccc21` (stereo not drawn), the Potency is reported as “inactive”.
In the case of `NC(=O)N1c2ccccc2C=Cc2ccccc21`, the Potency is reported as “inactive”.
For `CN(C)C(=O)Oc1ccc[n+](C)c1`, the Potency was “inactive”.
In the case of `C[C@@H](O)[C@H]1C(=O)N2C(C(=O)O)=C(SCCN=CN)C[C@H]12`, the Potency is reported as “inactive”.
In the case of `O=c1c(-c2ccc(O)cc2)coc2cc(O)cc(O)c12`, the Potency is reported as “inactive”.
With `Cc1scc2c1N(C(=O)CN1CCN(C)CC1)c1ccccc1NC2=O` the Potency was “inactive”.
With `Cc1cc(=O)c2c(O)c3c(O)cc(=O)c4c3c3c(cc(O)c1c23)C(C)(C)C=4O` the Potency was “inactive”.
With `CC1COc2c(N3CCN(C)CC3)c(F)cc3c(=O)c(C(=O)O)cn1c23` (stereo not drawn) the Potency was “inactive”.
In the case of `CN1C(C(=O)Nc2ccccn2)=C(O)c2sccc2S1(=O)=O`, the Potency is reported as “inactive”.
For `CC(=O)OC(C)C[N+](C)(C)C` (stereo not drawn), the Potency was “inactive”.

In order of rising “activity change, negative = lower viability” value:
1. O=C1C(O)=C(O)C(=O)C(O)=C1O  -82.6%
2. O=c1cc[nH]c(=S)[nH]1  -9.84%
3. COC(=O)c1cc(Cl)ccc1OC  -7.87%
4. CCCC(=O)OCOC(=O)C1=C(C)NC(C)=C(C(=O)OC)C1c1cccc(Cl)c1Cl (stereo not drawn)  -7.51%
5. Clc1cccc(C(c2ccc3nc[nH]c3c2)n2ccnc2)c1 (stereo not drawn)  -7.13%
6. NS(=O)(=O)c1cc(Cl)c(Cl)c(S(N)(=O)=O)c1  -5.59%
7. CO[C@]12C[C@@H](COC(=O)c3cncc(Br)c3)CN(C)[C@@H]1Cc1cn(C)c3cccc2c13  -4.19%
8. CC(=O)NCc1c(I)c(NC(C)=O)c(I)c(C(=O)O)c1I  -1.4%
9. NC(CO)(CO)CO  -1.37%
10. C[N+]1(C)CCCC(OC(=O)C(O)(c2ccccc2)c2ccccc2)C1 (stereo not drawn)  -0.627%
11. CCCCCC=CCC=CCCCCCCCC(=O)OCC  -0.334%
12. Cc1ccc(-c2ncc(Cl)cc2-c2ccc(S(C)(=O)=O)cc2)cn1  -0.0943%
13. CC1(C)OC(=O)NC1=O  0.0951%
14. CCCCC(=O)OCC(=O)[C@H]1[C@H](C)C[C@H]2[C@@H]3C[C@H](F)C4=CC(=O)C=C[C@]4(C)[C@@]3(F)[C@@H](O)C[C@@]21C  0.103%
15. NC(=O)COCCN1CCN(C(c2ccccc2)c2ccc(Cl)cc2)CC1 (stereo not drawn)  1.01%
16. O=C(OOC(=O)c1ccccc1)c1ccccc1  1.92%
17. CC(=O)Nc1ccc(/C=N/NC(N)=S)cc1  2.09%
18. CC1(C)O[C@@H]2C[C@H]3[C@@H]4C[C@H](F)C5=CC(=O)C=C[C@]5(C)[C@@]4(F)[C@@H](O)C[C@]3(C)[C@]2(C(=O)CO)O1  2.76%
19. COc1cc(C(=O)NC2CCCNC2)cc(OC)c1OC (stereo not drawn)  3.4%
20. CC1(C)OC[C@@H]2O[C@@]3(C(=O)O)OC(C)(C)O[C@H]3[C@@H]2O1  5.36%
21. Cc1cc2cc3c(C)cc(=O)oc3c(C)c2o1  7.52%
22. CCOC(=O)O[C@]1(C(=O)OCCl)CC[C@H]2[C@@H]3CCC4=CC(=O)C=C[C@]4(C)[C@H]3[C@@H](O)C[C@@]21C  7.83%
23. O=C(O)c1[nH]n(-c2ccc(S(=O)(=O)O)cc2)c(=O)c1N=Nc1ccc(S(=O)(=O)O)cc1  8.88%
24. CC1c2ccccc2CN1NC(=O)c1ccc(Cl)c(S(N)(=O)=O)c1 (stereo not drawn)  9.79%
25. CC(=O)NS(=O)(=O)c1ccc(N)cc1  10.5%
26. Cc1ccc2ccc(Cl)cc2n1  11.2%
27. CCCc1c2oc(C(=O)O)cc(=O)c2cc2c(=O)cc(C(=O)O)n(CC)c12  11.3%

With `Nc1ccn(C[C@@H](CO)OCP(=O)(O)O)c(=O)n1` the “activity change, negative = lower viability” value was 14.8% [at 24.7 µM].
